This passage reports inhibition results from ChEMBL document CHEMBL1961873, “Compounds: GSK PKIS; Assays: Nanosyn kinase panel” (2012).

Values joined by “and” are separate entries in the source; they are usually repeats but may differ in a detail not shown here. Identical values can stand only once.

A word on the inhibition: it is the relative decrease from the control value, in per cent.

For assay [1], the target named is Protein kinase C gamma type (Homo sapiens) (UniProt P05129). To be noted: at 1 µM.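 Note: each value is an averaged percent inhibition of the enzyme.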
Assay [2] has as its target T1, Protein kinase C iota type (Homo sapiens) (UniProt P41743).
T1 sequence (whole entry): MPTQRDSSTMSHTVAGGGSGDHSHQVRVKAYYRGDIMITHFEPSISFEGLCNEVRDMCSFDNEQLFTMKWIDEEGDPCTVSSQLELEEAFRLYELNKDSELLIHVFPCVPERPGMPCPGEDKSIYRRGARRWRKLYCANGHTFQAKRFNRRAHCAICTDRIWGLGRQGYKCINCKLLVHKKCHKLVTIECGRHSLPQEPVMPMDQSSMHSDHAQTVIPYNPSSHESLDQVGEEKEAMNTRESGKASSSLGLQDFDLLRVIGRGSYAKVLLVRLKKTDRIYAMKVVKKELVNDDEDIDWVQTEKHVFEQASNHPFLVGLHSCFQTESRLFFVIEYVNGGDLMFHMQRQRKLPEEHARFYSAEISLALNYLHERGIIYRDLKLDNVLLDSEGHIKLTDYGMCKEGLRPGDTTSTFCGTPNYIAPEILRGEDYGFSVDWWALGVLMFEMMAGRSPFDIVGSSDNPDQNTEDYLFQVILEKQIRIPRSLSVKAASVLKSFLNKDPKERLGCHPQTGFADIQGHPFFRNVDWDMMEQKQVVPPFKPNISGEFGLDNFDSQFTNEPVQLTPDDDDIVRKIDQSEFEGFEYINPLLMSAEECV
To be noted: at 0.1 µM.

Assay [3] addresses T1, Protein kinase C iota type (Homo sapiens). To be noted: at 1 µM.
The target of assay [4] is Protein kinase C theta type (Homo sapiens) (UniProt Q04759). To be noted: at 0.1 µM.
Protein kinase C theta type (Homo sapiens), sequence (Q04759 whole entry, looked up): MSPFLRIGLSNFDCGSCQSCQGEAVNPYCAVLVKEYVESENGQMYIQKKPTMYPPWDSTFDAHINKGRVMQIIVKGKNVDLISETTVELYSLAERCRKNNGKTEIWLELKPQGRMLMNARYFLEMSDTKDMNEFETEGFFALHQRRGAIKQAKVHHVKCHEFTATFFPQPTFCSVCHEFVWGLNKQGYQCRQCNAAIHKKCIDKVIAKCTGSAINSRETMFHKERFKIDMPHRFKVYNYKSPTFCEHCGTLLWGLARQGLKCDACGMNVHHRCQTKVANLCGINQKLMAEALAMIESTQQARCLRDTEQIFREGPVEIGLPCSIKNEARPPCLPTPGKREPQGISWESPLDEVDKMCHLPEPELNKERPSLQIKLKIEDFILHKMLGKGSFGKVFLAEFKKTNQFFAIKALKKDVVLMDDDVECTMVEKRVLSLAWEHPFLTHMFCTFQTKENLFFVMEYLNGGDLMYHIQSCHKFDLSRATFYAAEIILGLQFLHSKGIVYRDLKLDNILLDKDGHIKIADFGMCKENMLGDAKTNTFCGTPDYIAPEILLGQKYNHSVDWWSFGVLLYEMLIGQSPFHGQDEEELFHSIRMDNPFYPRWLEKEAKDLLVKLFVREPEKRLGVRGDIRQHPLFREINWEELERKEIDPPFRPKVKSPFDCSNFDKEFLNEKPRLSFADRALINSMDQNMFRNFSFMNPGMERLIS
Assay [5] has the same target. To be noted: at 1 µM.
Assay [6] concerns the target Protein kinase C beta type (Homo sapiens) (UniProt P05771). To be noted: at 0.1 µM.
Assay [7] has the same target. To be noted: at 1 µM.
For assay [8], the target named is T2, Serine/threonine-protein kinase D1 (Homo sapiens) (UniProt Q15139).
T2 sequence (whole entry): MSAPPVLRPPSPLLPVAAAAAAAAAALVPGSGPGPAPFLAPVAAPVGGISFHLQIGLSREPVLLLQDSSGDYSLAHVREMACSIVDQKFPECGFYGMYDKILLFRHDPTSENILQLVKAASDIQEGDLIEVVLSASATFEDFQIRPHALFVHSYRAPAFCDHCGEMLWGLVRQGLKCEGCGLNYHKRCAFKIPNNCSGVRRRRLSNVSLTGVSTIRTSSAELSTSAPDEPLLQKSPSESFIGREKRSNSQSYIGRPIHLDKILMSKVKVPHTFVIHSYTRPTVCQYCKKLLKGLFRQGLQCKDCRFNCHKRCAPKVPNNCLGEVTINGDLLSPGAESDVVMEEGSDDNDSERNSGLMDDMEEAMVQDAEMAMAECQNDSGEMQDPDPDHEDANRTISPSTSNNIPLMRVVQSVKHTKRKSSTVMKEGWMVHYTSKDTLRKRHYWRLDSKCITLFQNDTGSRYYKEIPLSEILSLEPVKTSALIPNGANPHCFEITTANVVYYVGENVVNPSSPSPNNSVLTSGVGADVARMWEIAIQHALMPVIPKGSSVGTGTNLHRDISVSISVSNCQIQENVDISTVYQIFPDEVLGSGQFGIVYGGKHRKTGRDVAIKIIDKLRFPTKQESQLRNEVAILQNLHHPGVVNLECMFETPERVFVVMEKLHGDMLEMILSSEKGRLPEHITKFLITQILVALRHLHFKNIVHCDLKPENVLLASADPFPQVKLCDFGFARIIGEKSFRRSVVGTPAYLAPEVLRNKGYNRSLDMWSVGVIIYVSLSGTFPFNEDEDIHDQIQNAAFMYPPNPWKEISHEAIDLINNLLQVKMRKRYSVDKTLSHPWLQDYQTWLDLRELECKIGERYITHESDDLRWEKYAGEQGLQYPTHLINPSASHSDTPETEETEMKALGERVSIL
To be noted: at 0.1 µM.

Assay [9] addresses T2, Serine/threonine-protein kinase D1 (Homo sapiens). To be noted: at 1 µM.
Assay [10] concerns the target T3, Serine/threonine-protein kinase D2 (Homo sapiens) (UniProt Q9BZL6).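 Note: reported percent inhibition values are means, part of the GSK PKIS kinase panel screen.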
T3 sequence (whole entry): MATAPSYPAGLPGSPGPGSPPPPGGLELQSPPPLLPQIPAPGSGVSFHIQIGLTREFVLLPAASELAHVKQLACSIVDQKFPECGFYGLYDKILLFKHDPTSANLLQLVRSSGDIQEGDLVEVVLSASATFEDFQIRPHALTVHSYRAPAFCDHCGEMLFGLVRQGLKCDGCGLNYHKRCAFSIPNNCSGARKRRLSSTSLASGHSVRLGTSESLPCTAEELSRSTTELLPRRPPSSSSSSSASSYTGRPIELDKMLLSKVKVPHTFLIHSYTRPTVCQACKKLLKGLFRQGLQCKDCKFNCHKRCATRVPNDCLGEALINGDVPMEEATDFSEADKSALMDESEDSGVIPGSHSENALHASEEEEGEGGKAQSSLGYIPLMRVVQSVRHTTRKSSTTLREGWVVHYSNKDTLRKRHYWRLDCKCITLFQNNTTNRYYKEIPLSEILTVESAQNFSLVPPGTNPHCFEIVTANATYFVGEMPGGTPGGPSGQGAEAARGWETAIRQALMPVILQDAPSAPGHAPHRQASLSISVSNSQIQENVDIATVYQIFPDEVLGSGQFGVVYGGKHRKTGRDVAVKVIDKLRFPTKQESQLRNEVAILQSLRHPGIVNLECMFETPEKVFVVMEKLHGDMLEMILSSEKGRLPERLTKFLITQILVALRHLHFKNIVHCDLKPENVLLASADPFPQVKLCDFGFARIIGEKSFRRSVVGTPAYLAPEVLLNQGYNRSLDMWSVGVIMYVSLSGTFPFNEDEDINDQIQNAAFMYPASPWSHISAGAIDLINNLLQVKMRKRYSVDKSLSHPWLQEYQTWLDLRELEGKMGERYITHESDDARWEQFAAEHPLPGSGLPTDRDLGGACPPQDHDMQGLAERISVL
To be noted: at 0.1 µM.

Protein kinase C beta type (Homo sapiens), sequence (P05771 2-671 limits assumed): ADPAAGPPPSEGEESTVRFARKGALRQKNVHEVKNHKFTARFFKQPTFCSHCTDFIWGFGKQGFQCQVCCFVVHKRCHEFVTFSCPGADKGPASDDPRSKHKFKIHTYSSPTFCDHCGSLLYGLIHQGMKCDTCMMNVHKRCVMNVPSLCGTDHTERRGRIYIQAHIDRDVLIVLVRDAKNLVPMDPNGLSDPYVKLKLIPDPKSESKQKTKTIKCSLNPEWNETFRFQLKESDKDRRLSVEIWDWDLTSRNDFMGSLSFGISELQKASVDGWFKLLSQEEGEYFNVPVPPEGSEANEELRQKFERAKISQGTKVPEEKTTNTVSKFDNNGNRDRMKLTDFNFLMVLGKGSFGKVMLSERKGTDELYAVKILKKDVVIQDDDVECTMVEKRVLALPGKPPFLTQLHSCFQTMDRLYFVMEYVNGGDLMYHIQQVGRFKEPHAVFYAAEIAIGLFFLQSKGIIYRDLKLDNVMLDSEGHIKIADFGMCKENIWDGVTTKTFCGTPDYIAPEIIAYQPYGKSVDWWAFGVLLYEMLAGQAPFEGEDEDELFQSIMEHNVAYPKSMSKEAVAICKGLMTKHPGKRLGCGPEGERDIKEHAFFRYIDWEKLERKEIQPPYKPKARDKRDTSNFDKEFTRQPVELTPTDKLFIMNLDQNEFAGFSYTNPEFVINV

Consider `Cc1cc(O)cc(C)c1/C=C/c1cncc(C(N)=O)c1`, for which the inhibition in [1] was 2.79%; in assay [2], 0.54%; in [3], 1.6%; in assay [4], 1.21%; in assay [5], 0.54%; in assay [6] it was 1.28%. Moreover, the inhibition in assay [7] worked out at 1.05%; in assay [8], 2.25%; in assay [9], 3.69%; in assay [10] it was 2.04%.

`CN1CCN(Cc2ccc(-c3cc4ncnc(Nc5ccc(OCc6cccc(F)c6)c(Cl)c5)c4s3)o2)CC1`: the inhibition was 1.46% and 6.95% in assay [1]; 1.42% and 1.16% in [2]; 1.76% and 1.19% in [3]; 1.25% and 2.92% in [4]; 0.89% and 4.95% in [5]; 0.98% and 1.08% in assay [6]. Also, the inhibition in assay [7] was 2.27% and 3.9%; in [8], 3.21% and 5.57%; in assay [9], 6.44% and 7.02%; in assay [10] it was 2.14% and 5.13%.

As for `CNC(=O)c1cncc(/C=C/c2ccccc2C)c1`, the inhibition in assay [1] turned out to be 4.82%; in assay [2], 0.25%; in assay [3], 1.08%; in assay [4] it was 2.42%; in [5], 5.04%; in assay [6], 0.51%. Moreover, the inhibition in [7] was determined as 3.14%; in assay [8], 3.24%; in assay [9] it was 5.01%; in [10] it was 3.71%.

As to `CCN1CCC(C(=O)Nc2n[nH]c3nnc(-c4cccc(F)c4F)cc23)CC1`, the inhibition in assay [1] is -0.22%; in assay [2], -0.71%; in [3], -1.05%; in [4] it was 0.26%; in assay [5], -1.11%; in [6], 0.39%. Further, the inhibition is 0.87% in assay [7], -0.1% in [8], -0.6% in [9] and 0.26% in assay [10].

Consider `Nc1nccc(-c2c(-c3ccc(F)cc3)ncn2C2CCNCC2)n1`, for which the inhibition is 8.84% and 8.7% in [1]; -1.01% and 0.25% in assay [2]; 0.48% and 1.35% in [3]; -1.64% and -0.14% in assay [4]; -0.41% and 0.45% in [5]; 3.39% and 5.75% in assay [6]. Besides, the inhibition is 28.4% and 33.6% in assay [7]; -0.71% and 3.19% in assay [8]; 26.6% and 34.1% in [9]; -0.79% and 3.35% in assay [10].

For the compound `COc1cc(N2CCN(C(C)C)CC2)ccc1Nc1nc(Nc2cccc(F)c2C(=O)O)c2cc[nH]c2n1`, the inhibition stood at 5.49% in assay [1]; 0.72% in [2]; 0.65% in [3]; 2.48% in assay [4]; 3.08% in assay [5]; 1.66% in assay [6]. Further, the inhibition in assay [7] is 2.08%; in assay [8], 3.89%; in assay [9], 6.58%; in [10], 3.65%.

Turning to `COc1cc2c(cc1Nc1nc(Nc3cccc(F)c3C(N)=O)c3cc[nH]c3n1)N(C(=O)CN1CCN(C(C)C)CC1)CC2`, the inhibition was 3.85% in assay [1]; -0.63% in assay [2]; -1.02% in assay [3]; 2.08% in assay [4]; 5.05% in assay [5]; 1.31% in assay [6]. Moreover, the inhibition in assay [7] is 2.64%; in assay [8], 4.89%; in assay [9], 12.4%; in [10], 4.84%.

In the case of `CCS(=O)(=O)c1ccc(OC)c(Nc2ncc(-c3cccc(C(C)=O)c3)o2)c1`, the inhibition in assay [1] was 1.69%; in [2] it was 1.79%; in [3] it was -0.79%; in assay [4], 2.27%; in assay [5], 3.34%; in [6] it was 1.16%. Also, the inhibition in assay [7] was determined as 1.89%; in assay [8], 2.32%; in [9], 2.22%; in [10], 2.04%.

Regarding `FC(F)(F)CNc1nccc(-c2cnn3ncccc23)n1`, the inhibition was -1.39% in assay [1]; 1.84% in [2]; 1.19% in assay [3]; 1.1% in [4]; 1.36% in assay [5]; 0.94% in [6]. In addition, the inhibition in assay [7] came out at 1.72%; in assay [8], 3.65%; in [9], 5.03%; in [10], 3.32%.

`CC(C)c1ccc(-c2cc(-c3c[nH]nc3-c3ccccn3)ccn2)cc1`: the inhibition in [1] was 1.42%; in assay [2], -0.37%; in assay [3], 1.12%; in assay [4] it was 0.13%; in assay [5], -0.28%; in assay [6], 0.43%. In addition, the inhibition in assay [7] turned out to be 1.4%; in assay [8] it was 1.12%; in assay [9] it was 8.61%; in assay [10], 1.16%.
